Data on 40 compounds can be found in PubChem BioAssay (NCATS).

SMILES strings stand for the structures. Inconclusive results are not listed. Values without a mark were called inactive. The call rests on the fitted dose curve; in most records, active means well fitted inhibition curve with a large enough effect; inconclusive means small, poorly fitted or top-dose-only effect; inactive means no such curve, though single readings can be large or run the other way. Square brackets hold non-standard residues; d marks the D form. Peptide text beside a SMILES is read from it. ξ: configuration not given here. ξPhe(βξ-Me) = CC(c1ccccc1)C(N)C(=O)O; GABA = NCCCC(=O)O

In this test the target is Retinaldehyde dehydrogenase 3 (Homo sapiens) (UniProt P47895). In words: qHTS for Inhibitors of the Aldehyde Dehydrogenase Family (ALDH1A3) Primary screen (AID 2061315).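 Further: plate controls were DMSO vehicle for no effect and reference inhibitor for full effect.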 As to conditions: ALDH inhibition qHTS; series mostly up to 56 µM; activity change, negative = inhibition: at the top concentration. A general note: qHTS replaces the single test concentration by a dilution series.
On to `C#C[C@]1(OC(C)=O)CC[C@H]2[C@@H]3CCC4=C[C@@H](OC(C)=O)CC[C@@H]4[C@H]3CC[C@@]21C`, for which the “activity change, negative = inhibition” value was 2.45%.

Turning to `CC1(C)CC2C(C1)C1(C)CCC13OC3(CO)C2O` (stereo not given), the “activity change, negative = inhibition” value is 7.75%.

Take `O=C(O)Cc1ccccc1Oc1ccc(Cl)cc1Cl`: the “activity change, negative = inhibition” value is -11.5%.

With `C=C[C@H]1[C@H](O[C@@H]2O[C@H](CO)[C@@H](O)[C@H](O)[C@H]2O)OC=C(C(=O)OC)[C@H]1C[C@@H]1N[C@H](C(=O)O)Cc2c1[nH]c1ccccc21`, the “activity change, negative = inhibition” value was -25.3% [at 28 µM].

In the case of `CC(C(=O)O)c1ccc(/C=C2\CCCCC2=O)cc1` (stereo not given), the “activity change, negative = inhibition” value was -4.46%.

As for `C=C1C(=O)O[C@@H]2[C@H]1[C@H](O)C[C@]1(C)[C@@H](O)CC=C(C)[C@@H]21`, the “activity change, negative = inhibition” value is 0.657%.

Consider `CC1CCC2(OC1)OC1CC3C4CC=C5CC(O)CC(O[C@@H]6OC[C@@H](O)[C@H](O)[C@H]6O)C5(C)C4CCC3(C)C1(O)C2C` (stereo not given in full), for which the “activity change, negative = inhibition” value was 10.5% [at 16.9 µM].

For the compound `CC(=O)N[C@H]1CCN(c2ccc(C3=NOC(CN[S+](=O)([O-])C(C)C)C3)cc2F)C1` (stereo not given in full), the “activity change, negative = inhibition” value is -17.2%.

Regarding `C=C1C(=O)O[C@@H]2[C@H]3C(C)=CC(=O)C3=C(C)[C@@H](OC(=O)/C(C)=C\C)[C@H](O)[C@@H]12`, the “activity change, negative = inhibition” value is -6.05%.

For the compound `C[C@H]1[C@H](C)CC[C@]2(C(=O)O)CC[C@]3(C(=O)O)C(=CCC4[C@@]5(C)CC[C@H](O[C@@H]6O[C@@H](C)[C@H](O)[C@@H](O)[C@H]6O)C(C)(C)C5CC[C@]43C)[C@H]12` (stereo not given in full), the “activity change, negative = inhibition” value was 0.0664% [at 16.9 µM].

Consider `C=C(C(=O)O)C1CC(O)C2(C)CCCC(C)(O)C2C1` (stereo not given), for which the “activity change, negative = inhibition” value is -14.5%.

For `CC1=CC(=O)OC(C)(CC(C)(O)C(=O)O)C1` (stereo not given), the “activity change, negative = inhibition” value was -15.9%.

Consider `CC1CCC2C(C(=O)O)=CC3CC(C)(C)CC132` (stereo not given), for which the “activity change, negative = inhibition” value was 8.13%.

On to `COCC(c1ccc(C(F)(F)F)cc1)N1CCN(C2(C)CCN(C(=O)c3c(C)ncnc3C)CC2)CC1C` (stereo not given), for which the “activity change, negative = inhibition” value was -6.68%.

For the compound `NC(=O)[C@H]1CCCCc2c1[nH]c1ccc(Cl)cc21`, the “activity change, negative = inhibition” value was -11% [at 28 µM].

As to `CC1NC(=O)CCCNC(=O)C(Cc2c[nH]c3ccccc23)NC(=O)C(C)NC(=O)C(C(C)C)NC(=O)C(C(C)c2ccccc2)NC(=O)C(C(C)C)NC1=O` (stereo not drawn) (cyclo([GABA]AV[ξPhe(βξ-Me)]VAW); configuration not given here), the “activity change, negative = inhibition” value was 6.64% [at 16.9 µM].

On to `C/C(=C\CCC(C)(O)c1ccc(C)cc1)C(=O)O` (stereo not given), for which the “activity change, negative = inhibition” value was -11.9%.

For the compound `CC1(C)CCC2(C(=O)OC3OCC(O)C(O)C3O)CCC3(C)C(=CCC4C5(C)CC(O)C(OC6OC(COC7OCC(O)C(O)C7O)C(O)C(O)C6O)C(C)(C)C5CCC43C)C2C1` (stereo not given), the “activity change, negative = inhibition” value was 4.36% [at 16.9 µM].

As for `C=C1C[C@@]23CCC4[C@@](C)(CCC[C@@]4(C)C(=O)OC)C2CC[C@@H]1C3` (stereo not given in full), the “activity change, negative = inhibition” value is -0.974%.

Take `C=C(C)C1CCC2(C(=O)O)CCC3(C(=O)O)C(CCC4C5(C)CCC(O)C(C)(C(=O)O)C5CCC43C)C12` (stereo not given): the “activity change, negative = inhibition” value is 17.8% [at 28 µM].

With `CC1=C(C)C(=O)OC(C(C)C2C(O)CC3C4C5OC5C5(O)CC(OC6OC(CO)C(OC7OC(C)C(O)C(O)C7O)C(O)C6O)CC(O)C5(C)C4CCC32C)C1` (stereo not given), the “activity change, negative = inhibition” value was 6.37% [at 16.9 µM].

In the case of `CC1CC(C(O)C(C)(C)O)OC2CC3(C)C4(C)CCC5C(C)(C)C(=O)CCC5(C)C4CCC3(O)C12O` (stereo not given), the “activity change, negative = inhibition” value was 17.4% [at 28 µM].

Regarding `CC1OC(O[C@@H]2[C@H](O)[C@@H](OC3OC(CO)C(O)C(O)C3O)[C@H](OC(=O)[C@]34CCC(C)(C)C[C@H]3C3=CCC5[C@@]6(C)CC[C@H](O[C@@H]7O[C@H](C(=O)O)[C@@H](O)[C@H](O[C@@H]8OC[C@@H](O)[C@H](O)[C@H]8O)[C@H]7O[C@@H]7O[C@H](CO)[C@H](O)[C@H](O)[C@H]7O)[C@@](C)(C=O)C6CC[C@@]5(C)[C@]3(C)C[C@H]4O)O[C@@H]2C)C(O)C(O)C1OC1OCC(O)C(O)C1O` (stereo not given in full), the activity change, negative = inhibition is 11.9% [at 11.2 µM].

`C/C(=C\C(=O)C(C)C1CCC2C3=C(CCC21C)C1(C)CCC(=O)C(C)(C)C1(O)CC3)C(C)(C)O` (stereo not given): the “activity change, negative = inhibition” value was 21.7% [at 28 µM].

As to `CC(C)=C1C[C@@]2(C)C(=CC1=O)CC[C@@H](OC(=O)/C(C)=C/CO)[C@@H]2C`, the “activity change, negative = inhibition” value was 11.7%.

On to `C=C1C(=O)O[C@@H]2C[C@]3(C)[C@@H](CCC(C)=O)[C@@H]3C[C@H]12`, for which the “activity change, negative = inhibition” value was 2.63%.

Consider `COC(=O)C[C@H]1C(C)(C)[C@H](OC(=O)C(C)C)[C@@]2(O)C(=O)[C@]1(C)C1CC[C@]3(C)C(CC(=O)O[C@H]3c3ccoc3)[C@]13O[C@@H]32` (stereo not given in full), for which the “activity change, negative = inhibition” value was 12.4% [at 16.9 µM].

As for `CC(C(=O)Nc1cc(C#N)ccc1CCCC(=O)O)c1ccc(F)c2ccccc12` (stereo not given), the “activity change, negative = inhibition” value is 7.01%.

In the case of `C/C(=C\CCC1(C)C2CC3C(C2)C31C)C(=O)O` (stereo not given), the “activity change, negative = inhibition” value was 13.3%.

Consider `CCC(C)/C=C(C)/C=C/C1=CC2=C(Cl)C(=O)C(C)(OC(C)=O)C(=O)C2=CN1C1CCCCN(C(CCC(N)=O)C(=O)O)C1=O` (stereo not given), for which the “activity change, negative = inhibition” value was -14.9% [at 16.9 µM].

On to `Cc1ccc(N2CCN(S(=O)(=O)N3CCCCC3)CC2)c(C)c1`, for which the “activity change, negative = inhibition” value was -3.79%.

Consider `CCC(C)C1NC(=O)C(Cc2ccccc2)NC(=O)C(CCCCCC(=O)C(O)CO)NC(=O)C2CCCCN2C1=O` (stereo not given), for which the “activity change, negative = inhibition” value is -3.21% [at 16.9 µM].

Turning to `COc1ccc(C2(O)CCC(N3CC[C@@H](NC(=O)CNC(=O)c4cccc(C(F)(F)F)c4)C3)CC2)cn1` (stereo not given in full), the “activity change, negative = inhibition” value was -21.7%.

In the case of `CC(C)=CCCC1(C)C=Cc2c(c(C)cc3c2[nH]c2ccccc23)O1` (stereo not given), the “activity change, negative = inhibition” value was -10.7%.

For `CC(=O)c1c(O)cc2c(c1C)C(=O)CC(O)C2` (stereo not given), the “activity change, negative = inhibition” value was 2.31%.

In the case of `CC(O)C(C)n1ncn(-c2ccc(N3CCN(c4ccc(OCC5COC(Cn6cncn6)(c6ccc(Cl)cc6Cl)O5)cc4)CC3)cc2)c1=O` (stereo not given), the “activity change, negative = inhibition” value was -13.3%.

On to `CC1(C)CC[C@]2(C(=O)O[C@@H]3O[C@H](CO)[C@@H](O)[C@H](O)[C@H]3O)CC[C@]3(C)C(=CCC4[C@@]5(C)C[C@H](O)[C@H](O[C@@H]6OC[C@@H](O)[C@H](O)[C@H]6O)[C@@](C)(CO)C5CC[C@]43C)C2C1` (stereo not given in full), for which the “activity change, negative = inhibition” value was -1.38% [at 16.9 µM].

As for `CC(C)=CCC[C@](C)(O)[C@H]1CC[C@]2(C)[C@@H]1[C@H](O)CC1[C@@]3(C)CC[C@H](O)C(C)(C)C3[C@@H](O[C@@H]3O[C@H](CO)[C@@H](O)[C@H](O)[C@H]3O[C@@H]3OC[C@@H](O)[C@H](O)[C@H]3O)C[C@]12C` (stereo not given in full), the “activity change, negative = inhibition” value was -0.549% [at 16.9 µM].

On to `CC#C[C@@H](CC(=O)O)c1ccc(OCc2ccc(CN3CCC4(C=Cc5ccccc54)CC3)s2)cc1`, for which the “activity change, negative = inhibition” value is 3.02%.

As to `COC(=O)c1cc(OC)cc(OC)c1C(=O)c1c(OC)cc2c(c1O)C1CCCC(C)(O2)O1` (stereo not given), the “activity change, negative = inhibition” value was 4.33% [at 28 µM].
